Compound activity: PubChem BioAssay, National Center for Advancing Translational Sciences (NCATS)
Compounds with a hit are over-represented: about 7.4% of the library has one in this group of screens.
NIH3T3 tox: NIH 3T3 cell cytotoxicity; Potency, µM (series often up to 96.7 µM), usual class: inhibitors; NIH 3T3 viability, CellTiter-Glo ATP luminescence, 48-72 h; hit rate 4.3% among 94,000; AID 1345082; further: nearly all actives have a fitted effect of over 55% in size
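Cells were seeded at 400 per well, treated with pin-transferred compound, and kept 48 or 72 hr at 37 °C before CellTiter-Glo addition and luminescence imaging of cellular ATP.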
SNCA expr inh: inhibitors of alpha-synuclein (SNCA) gene expression; HEK-293 SNCA-luciferase knock-in, luminescence, 24 h; Potency, µM (titrated, usually from 57.2 µM), usual class: inhibitors; hit rate 0.17% among 140,000; AID 1671194; further: nearly all actives have a fitted effect of over 45% in size
HEK293 tox: cytotoxic compounds in HEK 293 cells; HEK 293 viability, ATP luminescence (CellTiter-Glo), 48-72 h; Potency, µM (highest dose often 115 µM), actives largely listed as inhibitors; hit rate 6.6% among 94,000; AID 1345083; further: nearly all actives have a fitted effect of over 60% in size
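Pintool-delivered compounds were incubated with HEK 293 cells (250 cells/well) at 37 degree Celsius for 48 or 72 hr. ATP-dependent luminescence (CellTiter-Glo) then reported remaining viable cells.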
NPR1 antag: antagonists of human natriuretic peptide receptor Npr1. P16066. hit rate 1.6% among 76,000. Potency, µM (doses to about 46.3 µM), usual class: inhibitors. HEK293 hNpr1 GloSensor cGMP, ANP-stimulated luminescence; calls by dose curve; further: nearly all actives have a fitted effect of over 60% in size
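HEK293 cells stably expressing human Npr1 and cGMP GloSensor pGS-40F, loaded 2 h with 2% GloSensor reagent, given compound 30 min at room temperature. Luminescence read before and 20 min after 0.1 nM hNppA.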
HEK293 viab: reduces viability of HEK-293 SNCA reporter cells | Potency, µM (doses to about 57.1 µM), actives largely listed as cytotoxic | AID 1671193 | HEK-293-SNCA-luc viability, GF-AFC fluorescence, 24 h | hit rate 0.12% among 150,000; further: nearly all actives have a fitted effect of over 30% in size
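HEK-293-SNCA-luc cells (1500/well) plated 24 h, then exposed 24 h to a dilution series; GF-AFC added 30 min at 37C, fluorescence 405/540 nm; normalised to medium-only and DMSO wells, Hill fit.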
FLuc inh-1: Photinus pyralis luciferase inhibition; P08659; purified P. pyralis luciferase, luminescence, biochemical; Potency, µM (top dose mostly 115 µM), actives largely listed as inhibitors; hit rate 2.5% among 76,000; AID 1347043; further: nearly all actives have a fitted effect of over 65% in size
Target sequence (P08659 whole entry, looked up): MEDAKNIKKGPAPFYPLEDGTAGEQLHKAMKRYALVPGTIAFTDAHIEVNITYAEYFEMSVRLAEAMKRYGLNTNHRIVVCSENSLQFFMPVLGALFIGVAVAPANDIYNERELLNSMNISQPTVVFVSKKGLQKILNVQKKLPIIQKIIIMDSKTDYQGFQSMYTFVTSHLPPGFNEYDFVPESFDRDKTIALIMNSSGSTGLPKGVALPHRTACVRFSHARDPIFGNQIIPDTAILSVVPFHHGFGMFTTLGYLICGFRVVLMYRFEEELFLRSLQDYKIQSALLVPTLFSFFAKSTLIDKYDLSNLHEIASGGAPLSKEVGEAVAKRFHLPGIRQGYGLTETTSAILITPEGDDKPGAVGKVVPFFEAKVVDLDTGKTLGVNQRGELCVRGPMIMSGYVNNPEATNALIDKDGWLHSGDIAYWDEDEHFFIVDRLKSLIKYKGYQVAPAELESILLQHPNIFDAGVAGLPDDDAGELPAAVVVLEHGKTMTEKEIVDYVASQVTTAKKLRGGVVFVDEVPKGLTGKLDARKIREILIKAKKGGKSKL
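Purified 10nM P. pyralis luciferase with 10uM D-luciferin and 10uM ATP in 50mM Tris acetate pH 7.5, 10mM Mg acetate, 0.01% Tween-20, 0.05% BSA. qHTS titration; luminescence read by CCD imager.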
FLuc SDR no ATP: firefly luciferase binding stabilization, ATP absent; Potency, µM (doses to about 32.7 µM), most hits filed as activators; hit rate 7.8% among 1,300; shares compounds with FLuc inh-1; Purified FLuc-C-HiBiT, Nano-Glo HiBiT luminescence, no ATP; further: nearly all actives have a fitted effect of over 55% in size
FLuc SDR ATP: stabilizes firefly luciferase with ATP present. shares compounds with FLuc inh-1. purified FLuc-C-HiBiT + ATP, HiBiT complementation luminescence. Potency, µM (series often up to 32.7 µM), hits mostly activators. hit rate 8.7% among 1,300;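 further: signal reports ligand binding via conformational change of the enzyme rather than luciferase catalysis; nearly all actives have a fitted effect of over 55% in size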
FLuc inh-2: firefly luciferase enzyme inhibition | shares compounds with FLuc inh-1 | purified FLuc-C-HiBiT enzyme, luciferin luminescence | Potency, µM (titrated, usually from 32.7 µM), most hits filed as inhibitors | hit rate 42% among 1,300 | AID 1963320; further: nearly all actives have a fitted effect of over 70% in size
Numbers stand for hits; - = inactive; ? = inconclusive; . = no result shown. Unless noted, the call rests on the fitted dose curve; in most records, active means well fitted curve in the direction sought with a large enough effect; inconclusive means small, poorly fitted or top-dose-only effect, or another doubt; inactive means no such curve, though single readings can be large; an effect the other way counts as inactive or inconclusive.

SMILES	NIH3T3 tox	SNCA expr inh	HEK293 tox	NPR1 antag	HEK293 viab	FLuc inh-1	FLuc SDR no ATP	FLuc SDR ATP	FLuc inh-2
Cc1c(-c2ccccc2F)[nH]c2ccc(CNC(=O)CC3CCC(=O)N3)cc12 (stereo not given)	-	-	35µM	-	-	10µM	?	-	9.9µM
COCCN1CCNc2nc(COc3cccc(F)c3)n(Cc3ccccc3)c2C1=O	?	-	?	-	-	-	.	.	.
O=C1CN([S+](=O)([O-])C2CC2)CCN1[S+](=O)([O-])c1ccc(Cl)nc1	-	-	-	.	-	.	.	.	.
Fc1ccc2nc([C@H]3CCN(Cc4ncc[nH]4)C3)[nH]c2c1	?	-	?	-	-	-	.	.	.
NC(=O)Cn1ccc2cc(OCC3CCN(C(=O)C4CC4)CC3)cnc21	?	?	-	-	-	?	.	.	.
COc1ccc(C(=O)N2CCN(C(=O)c3nc4cccnc4n(C4CCCC4)c3=O)CC2)cc1	-	-	-	.	-	.	.	.	.
CCOC(=O)c1ccc(NC(=O)CSc2nnc(CNC(=O)c3ccc(OC)cc3)n2CC)cc1	.	-	.	.	-	.	-	-	?
COc1ccc(C(=O)Nc2ccc3n(c2=O)C[C@H]2C[C@@H]3CN(C(=O)CCCC(=O)O)C2)cc1	-	-	-	-	-	13µM	?	-	?
O=C(NCCc1ccc(Cl)cc1)C1CCN(c2nccc(Nc3ccccc3F)n2)CC1	?	-	?	.	-	.	.	.	.
CC(=O)N1CCc2nn(CC(=O)Nc3cccc(C)c3)c(=O)cc2C1	-	-	-	-	-	-	.	.	.
CC1=C[C@@H](CN2CCOCC2)[C@H](C(C)C)C[C@H]1Cc1nnc(-c2ccc(N(C)C)cc2)o1	?	-	?	-	-	-	.	.	.
COc1ccccc1C(=O)NC1CCCc2c1[nH]c1ccccc21 (stereo not given)	-	-	?	-	-	-	.	.	.
Cc1ccc(C)c(-n2nc(-c3c(C)nc4scc(CC(=O)N5CCCC5)n4c3=O)cc2C)c1	-	-	?	-	-	-	.	.	.
CN(C)c1ccc(-c2nnnn2[C@H]2CO[C@H]3[C@@H]2OC[C@@H]3NC(=O)Nc2ccc(Oc3ccccc3)cc2)cc1	-	?	-	-	-	-	.	.	.
CCC(CC)C(=O)Nc1cccc(-c2nc3ccccc3s2)c1	.	-	.	.	?	.	-	-	?
COc1ccc(-c2cc(N3CCCN(C(=O)Cc4ccc(C)cc4)CC3)n[nH]2)cc1	?	-	?	?	-	-	.	.	.
O=C1CC2CCCC(C1)N2C(=O)C1CCCC1	-	-	-	-	-	-	.	.	.
CC(C)NC(=O)C[C@@H]1O[C@H](CNS(C)(=O)=O)[C@@H](O)[C@H]1O	-	-	-	-	-	-	.	.	.
CCNc1cc(N2CCC(CCC(=O)O)CC2)ncn1	-	1.3µM	-	-	-	32µM	-	9.9µM	5.6µM
O=C(Nc1cccnc1)c1cc(-c2ccc(Cl)cc2)on1	.	-	.	.	-	.	-	-	?
Cc1nn(-c2ccccc2)c2c1C(C(C)C)N(C1CCN(C(=O)c3ccncc3)C1)C2=O (stereo not given)	-	.	?	.	.	.	.	.	.
O=C(c1cnc2n[nH]c(-c3ccccc3)c2n1)N1CCOCC1	?	?	?	-	-	-	.	.	.
O=C(COc1ccccc1)Nc1nnc(S(=O)(=O)Nc2ccccc2)s1	.	-	.	.	-	.	-	-	?
F[C@@H]1CN(Cc2ccc(C(F)(F)F)cc2)C[C@@H]1OCc1nc2ccncc2[nH]1	?	-	?	?	-	-	.	.	.
O=C(CCc1nc(-c2cccnc2)no1)NCc1cc2n(n1)CCCNC2	-	-	-	-	-	-	.	.	.
COc1ccc(C(=O)Nc2cccc(-c3nc4ccccc4s3)c2)cc1	.	.	.	.	.	.	-	-	-
